# Test results reported in PubChem BioAssay (NCATS).
# Inconclusive results are not listed. Where a call stands in place of a potency, no number is given. The source made the active and inactive calls. The call rests on the fitted dose curve; in most records, active means well fitted curve in the direction sought with a large enough effect; inconclusive means small, poorly fitted or top-dose-only effect, or another doubt; inactive means no such curve, though single readings can be large; an effect the other way counts as inactive or inconclusive.
# Legend:
# [1] = target: Luciferin 4-monooxygenase (Photinus pyralis) (UniProt P08659); test: Biochemical firefly luciferase enzyme assay for NPC (AID 624030);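 further: purified P. pyralis luciferase at 10 nM with luciferin and ATP substrate; nearly all actives have a fitted effect of over 70% in size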; details: purified P. pyralis luciferase, luminescence, 5 min; series mostly up to 58.6 µM
# Chain of Luciferin 4-monooxygenase (Photinus pyralis) (P08659 whole entry, looked up): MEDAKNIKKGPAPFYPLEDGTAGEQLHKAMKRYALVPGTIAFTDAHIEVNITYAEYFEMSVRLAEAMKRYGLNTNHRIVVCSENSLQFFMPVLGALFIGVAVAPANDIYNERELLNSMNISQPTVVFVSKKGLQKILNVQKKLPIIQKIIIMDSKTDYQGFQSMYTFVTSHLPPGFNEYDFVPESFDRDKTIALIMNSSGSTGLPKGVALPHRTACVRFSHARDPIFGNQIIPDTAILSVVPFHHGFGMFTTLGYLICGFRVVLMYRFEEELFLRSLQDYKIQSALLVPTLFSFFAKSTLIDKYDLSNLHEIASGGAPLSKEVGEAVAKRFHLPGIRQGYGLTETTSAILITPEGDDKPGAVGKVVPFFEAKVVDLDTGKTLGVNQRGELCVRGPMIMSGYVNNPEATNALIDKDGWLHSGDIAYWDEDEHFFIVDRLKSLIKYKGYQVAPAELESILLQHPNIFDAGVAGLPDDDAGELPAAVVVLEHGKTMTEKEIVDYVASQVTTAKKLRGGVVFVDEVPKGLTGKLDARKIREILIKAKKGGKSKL
# Outline: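 Purified P. pyralis luciferase at 10 nM in 50 mM Tris Acetate (final), luminescence read within 5 minutes of enzyme addition to compounds. Activity normalised to PTC124 versus DMSO; concentration-response curves classed by r2, magnitude and activity.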
# [2] = target: Voltage-gated inwardly rectifying potassium channel KCNH2 (Homo sapiens) (UniProt Q12809); test: qHTS Assay for Small Molecule Inhibitors of the Human hERG Channel Activity (AID 588834); details: U2OS BacMam hERG, FluxOR thallium flux fluorescence; series mostly up to 46.1 µM;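 further: top concentration of the series differs between compounds; lower thallium flux fluorescence means stronger hERG block; nearly all actives have a fitted effect of over 50% in size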
# Chain of Voltage-gated inwardly rectifying potassium channel KCNH2 (Homo sapiens) (Q12809 whole entry, looked up): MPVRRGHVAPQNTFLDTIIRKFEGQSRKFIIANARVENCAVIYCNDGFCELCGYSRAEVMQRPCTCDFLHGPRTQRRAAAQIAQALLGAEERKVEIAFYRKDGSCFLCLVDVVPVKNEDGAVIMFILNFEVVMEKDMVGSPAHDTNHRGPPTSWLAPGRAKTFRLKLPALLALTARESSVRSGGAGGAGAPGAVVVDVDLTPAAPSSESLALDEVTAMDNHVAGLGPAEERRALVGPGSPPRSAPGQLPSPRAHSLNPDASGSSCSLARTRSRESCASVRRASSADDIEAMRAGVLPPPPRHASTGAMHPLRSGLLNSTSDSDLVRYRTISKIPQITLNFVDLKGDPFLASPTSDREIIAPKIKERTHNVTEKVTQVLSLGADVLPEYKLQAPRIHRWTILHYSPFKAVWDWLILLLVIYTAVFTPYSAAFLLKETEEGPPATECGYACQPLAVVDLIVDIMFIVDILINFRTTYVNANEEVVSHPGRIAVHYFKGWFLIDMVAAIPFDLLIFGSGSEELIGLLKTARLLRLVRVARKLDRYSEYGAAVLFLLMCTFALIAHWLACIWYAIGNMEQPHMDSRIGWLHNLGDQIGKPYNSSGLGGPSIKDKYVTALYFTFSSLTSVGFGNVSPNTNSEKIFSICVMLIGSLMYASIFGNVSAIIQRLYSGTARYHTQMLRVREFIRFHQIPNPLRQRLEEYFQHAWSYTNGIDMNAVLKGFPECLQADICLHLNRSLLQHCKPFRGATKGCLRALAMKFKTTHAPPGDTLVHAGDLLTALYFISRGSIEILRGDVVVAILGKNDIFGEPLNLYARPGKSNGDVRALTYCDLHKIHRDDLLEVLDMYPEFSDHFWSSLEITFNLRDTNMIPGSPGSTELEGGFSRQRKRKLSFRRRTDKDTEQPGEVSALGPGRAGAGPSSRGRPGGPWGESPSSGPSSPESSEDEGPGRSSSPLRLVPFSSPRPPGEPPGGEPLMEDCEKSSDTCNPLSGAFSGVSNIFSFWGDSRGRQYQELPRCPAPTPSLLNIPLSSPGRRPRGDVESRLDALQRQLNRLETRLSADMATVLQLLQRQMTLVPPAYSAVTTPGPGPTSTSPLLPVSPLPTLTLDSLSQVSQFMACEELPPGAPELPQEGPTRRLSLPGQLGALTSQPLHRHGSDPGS
# Outline: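 Blockade is seen as reduced FluxOR thallium-flux fluorescence in U2OS cells expressing hERG from a BacMam construct, in Opti-MEM with 2% FCS. Concentration-response data fitted to the Hill equation for AC50.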
# [3] = S16 Schwann cell PMP22 intronic element firefly luciferase assay (AID 624032); details: S16 rat Schwann cells, PMP22 element FLuc, 24 h; series mostly up to 57.5 µM; further: nearly all actives have a fitted effect of over 30% in size; further: potency means the concentration at half of the fitted maximal effect
# Outline: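 Rat S16 Schwann cells stably carrying firefly luciferase driven by a PMP22 intronic element, in 10% FBS, treated 24 h at 37 C. ONE-Glo luminescence normalized to PTC124 control and DMSO (0%); curves classed by r2, magnitude and activity.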
# [4] = S16 Schwann cell viability assay (CellTiter-Glo assay) (AID 624031); details: S16 rat Schwann cells viability, 24 h; series mostly up to 57.5 µM;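 further: native untransfected S16 rat Schwann cells; cellular ATP luminescence as a viability measure; nearly all actives have a fitted effect of over 70% in size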
# Outline: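 Concentration-effect curves come from CellTiter-Glo luminescence of S16 rat Schwann cells after 24 h compound exposure. Each reading was normalized to DMSO wells (0%) and wells without cells, and curves were ranked by r2 and response magnitude.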
compound,measurement,setting,value
COP(=S)(OC)Oc1ccc(S(N)(=O)=O)cc1,Potency,[1],inactive
Cc1cccc(Cc2cnc[nH]2)c1C,Potency,[1],inactive
Cc1nc2ccccc2c(=O)n1-c1ccccc1Cl,Potency,[1],inactive
CC(CC(C#N)(c1ccccc1)c1ccccc1)N(C)C (centres undefined),Potency,[1],inactive
O=C(O)Cc1ccccc1,Potency,[1],inactive
C[C@]12CC[C@H]3[C@@H](CC=C4C[C@@H](O)CC[C@@]43C)[C@@H]1CC[C@@H]2O,Potency,[2],inactive
same,Potency,[1],inactive
same,Potency,[3],inactive
O=C(O)c1nn(Cc2ccc(Cl)cc2Cl)c2ccccc12,Potency,[2],inactive
same,Potency,[1],inactive
same,Potency,[4],inactive
same,Potency,[3],inactive
C[N+]1(CCC(C(N)=O)(c2ccccc2)c2ccccc2)CCCCC1,Potency,[2],inactive
same,Potency,[1],inactive
same,Potency,[4],inactive
same,Potency,[3],inactive
CCN(CC)C(C)C(=O)c1ccccc1 (centres undefined),Potency,[2],inactive
same,Potency,[1],inactive
same,Potency,[4],inactive
same,Potency,[3],inactive
CN(C)CCc1c[nH]c2cccc(O)c12,Potency,[1],inactive
CC[C@]1(O)CC[C@H]2[C@@H]3CCC4=CCCC[C@@H]4[C@H]3CC[C@@]21C,Potency,[2],inactive
same,Potency,[1],inactive
same,Potency,[3],9.07 µM (active)
CCOC(=O)NC(C)(C)Cc1ccc(Cl)cc1,Potency,[1],inactive
CNC(=O)NC(O)C(Cl)(Cl)Cl (centres undefined),Potency,[2],inactive
same,Potency,[1],inactive
same,Potency,[4],inactive
same,Potency,[3],inactive
CNC(C)Cc1ccccc1OC (centres undefined),Potency,[1],inactive
O=C(O)CCCCCCNC1c2ccccc2CCc2ccccc21,Potency,[1],inactive
CNC(C)Cc1ccc2c(c1)OCO2 (centres undefined),Potency,[1],inactive
CCCN(CCC)CCc1c[nH]c2ccccc12,Potency,[1],inactive
CCC1(CC)C(=O)NC(=O)NC1=O,Potency,[2],inactive
same,Potency,[1],inactive
same,Potency,[4],inactive
same,Potency,[3],inactive
NC1(c2ccccc2)CCCCC1,Potency,[1],inactive
COc1ccc2[nH]cc(CCN(C(C)C)C(C)C)c2c1,Potency,[1],inactive
CCCOC(=O)Cc1ccc(OCC(=O)N(CC)CC)c(OC)c1,Potency,[1],inactive
CC[C@H]1C[C@H]2[C@@H]3CCC4=CC(=O)CC[C@@H]4[C@H]3CC[C@]2(C)[C@H]1O,Potency,[1],inactive
c1ccc2c(c1)Sc1ccccc1N2CC1CN2CCC1CC2 (centres undefined),Potency,[1],inactive
O=C(N[C@@H]1N=C(c2ccccc2F)c2cccc3c2N(CC3)C1=O)c1cc2ccccc2[nH]1,Potency,[1],inactive
CCc1cc(OC)c(C[C@H](C)N)cc1OC,Potency,[1],inactive
CCOC(=O)c1ncn2c1CN(C)C(=O)c1c(I)cccc1-2,Potency,[1],inactive
c1ccc2nc(N3CCNCC3)ccc2c1,Potency,[2],inactive
same,Potency,[1],inactive
same,Potency,[4],inactive
same,Potency,[3],inactive
